Screens as filed in PubChem BioAssay.
NR2F2 inh – NR2F2 (human) inhibition, primary screen. inhibition, % at 8.6 µM. AID 686940. HEK293T NGFI-A luciferase reporter, luminescence. 370,000 compounds, 0.7% hits. P24468;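 active means inhibition above a per-plate cutoff, mean inhibition of test wells between control levels plus 3 SD, cut at about 38% in these data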;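 further: cells cotransfected with COUP-TFII expression vector driving the NGFI-A reporter; 0% = median of COUP-TF2 test wells and 100% = reporter-only cells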
Target sequence (P24468 whole entry, looked up): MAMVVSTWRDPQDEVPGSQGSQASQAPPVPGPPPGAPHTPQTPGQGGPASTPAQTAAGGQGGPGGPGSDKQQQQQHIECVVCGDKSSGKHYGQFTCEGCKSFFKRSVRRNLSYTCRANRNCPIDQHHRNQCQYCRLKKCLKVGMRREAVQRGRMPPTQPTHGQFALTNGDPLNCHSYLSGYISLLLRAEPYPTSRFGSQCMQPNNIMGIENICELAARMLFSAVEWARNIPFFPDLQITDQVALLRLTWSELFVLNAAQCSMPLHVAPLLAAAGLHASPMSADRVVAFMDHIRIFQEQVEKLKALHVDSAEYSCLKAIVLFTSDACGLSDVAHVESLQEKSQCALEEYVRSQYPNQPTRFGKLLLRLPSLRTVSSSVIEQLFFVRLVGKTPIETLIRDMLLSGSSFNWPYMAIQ
GalR3 antag – antagonists of human GalR3 | inhibition, % at 3 µM | HEK293 GalR3-CNG cAMP membrane potential fluorescence; galR3 body fused to GalR1 C-terminus | AID 651719 | 360,000 compounds, 0.44% hits;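 active means inhibition above the screen-wide average plus 3 SD, cut at about 13% in these data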;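 further: forskolin and galanin both at EC90 stimulate the cells; cAMP rise reported by CNG channel membrane potential dye signal; 0% = forskolin plus galanin with DMSO and 100% = forskolin alone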
Gli-Sufu antag – blocks Gli-Sufu signaling in a luciferase reporter. Sufu-KO-LIGHT fibroblasts, Gli luciferase reporter luminescence. inhibition, % at 5 µM. 340,000 compounds, 0.74% hits. AID 588413;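 active means inhibition above about 55%, limit read from the data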;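 further: 0% = DMSO-treated cells and 100% = wells with medium but no cells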
FXN GAA850 act – activators of GAA850 frataxin (FXN) promoter; HEK293 lucGAA850 FXN promoter luciferase reporter, 24 h; percent of 10 µM SAHA response; activation, % at 6 µM; 360,000 compounds, 0.56% hits; AID 540364;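 active means activation above the average of all compounds screened plus 3 SD, cutoff fixed separately per campaign, cut at about 7.5% in these data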;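 further: 0% = DMSO wells and 100% = 10 µM SAHA wells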
H9c2 protect – modulators protecting cardiomyocytes from myocardial damage. H9c2 cardiomyocytes, H2O2 injury protection, ATPLite, 2 h. protection from H2O2 cell death, % at 20 µM. 360,000 compounds, 0.63% hits;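 active means compounds giving at least 50% protection of heart cells from peroxide-induced death in the single-dose screen, raw or plate-pattern-corrected value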;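 further: 0% = DMSO wells with peroxide and 100% = DMSO wells without peroxide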
SMARCA2 act – increases SMARCA2 function in MMTV reporter cells | MG213 cells, MMTV-luciferase reporter, dexamethasone, overnight | activation, % at 9.1 µM | 370,000 compounds, 1% hits; in the data active means activation above about 7.8%;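 further: 0% = vehicle wells and 100% = reference activator wells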
SMARCA2 conf – SMARCA2 activation, confirmation screen | MG213 cells, MMTV-luciferase with dexamethasone, luminescence, overnight; MG213 cells expressing E1A, Rb sequestered; DMSO wells 0%, reference activator 100% | activation, % at 9.1 µM | 3,500 compounds, 30% hits | shares compounds with SMARCA2 act;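 active means activation above its plate's cutoff, the mean activation of tested wells plus 3 SD, cut at about 7.9% in these data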
VP16 Luc act – activates GAL4-VP16 luciferase, flagging SMARCA2 activator hits. shares compounds with SMARCA2 act. HEK293 GAL4-VP16 pG5luc reporter, luciferase luminescence; scaled: DMSO wells 0%, SAHA wells 100%. activation, % at 9.1 µM. 3,500 compounds, 41% hits;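 active means activation above the solvent-only control well mean plus 3 SD, averaged across control plates, cut at about 5.2% in these data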
* hit, by the source's call; x = no result shown. Rows were chosen to be rich in hits. Some 3.4% of all compounds tested hit in one or more screens of this group.

SMILES | NR2F2 inh | GalR3 antag | Gli-Sufu antag | FXN GAA850 act | H9c2 protect | SMARCA2 act | SMARCA2 conf | VP16 Luc act
CC(/C=N/NC(=O)c1ccccn1)=C\c1ccco1 | -65.2 | -5.0 | -35.8 | 5.5 | -8.8 | 8.7* | 12.4* | 14.0*
COc1ccc(CSc2nnc(SCc3ccccc3)s2)cc1 | -2.1 | x | x | x | x | 8.7* | 1.1 | 2.1
COC(=O)CNC(=O)CNC1(C(=O)NCCc2c[nH]c3ccccc23)CCCCC1 | 9.5 | x | x | x | x | x | x | x
CN(C)CCN(C(=O)c1ccc2ccccc2c1)c1nc2cc3c(cc2s1)OCO3 | -8.3 | -2.8 | x | -0.5 | 8.1 | 10.8* | 1.2 | 1.5
O=C(O)c1ccccc1C(=O)Nc1ccc(-c2csc(-c3ccccc3)n2)cc1 | -17.0 | -2.1 | -25.0 | 2.8 | -6.8 | 9.5* | 5.1 | 9.5*
Fc1cccc(-c2cc3nc4c(c(N5CCOCC5)n3n2)CCCC4)c1 | -33.8 | -1.0 | 12.0 | 5.9 | 38.5 | 9.4* | 5.3 | 0.5
COc1cc(CNc2ccc3[nH]c(=O)[nH]c3c2)ccc1OCc1cccc(C)c1 | -1.9 | -13.1 | -11.0 | 5.7 | -4.4 | -0.8 | x | x
Cc1cc(NC(=O)CCS(=O)(=O)c2nc(-c3ccccc3)cc(C(F)(F)F)n2)no1 | -7.9 | 6.1 | 9.8 | 4.4 | 12.3 | 9.3* | -15.1 | 2.8
Cc1ccc2nc(N3C(=O)C(O)=C(C(=O)c4ccco4)C3c3cccs3)sc2c1 (centres undefined) | -35.2 | -6.3 | -57.6 | 2.0 | -9.3 | 11.6* | 2.0 | 10.3*
Cc1ccc(C(=O)NNC(=O)CSc2n[nH]c(-c3cccnc3)n2)cc1 | 0.6 | 1.0 | -10.1 | 0.9 | -0.9 | -1.8 | x | x
O=C1/C(=C/c2cccnc2)SC(=S)N1CCc1ccccc1 | -25.8 | 0.2 | -3.7 | 0.8 | 0.5 | 8.7* | 0.8 | 1.4
CCN(CC)S(=O)(=O)c1cccc(N=Nc2c(O)c3ccccc3oc2=O)c1 | -24.4 | -5.5 | 2.8 | 1.9 | 6.0 | -1.3 | x | x
Cc1ccnc2c1ccc1ccccc12 | -3.0 | -9.6 | -4.7 | 2.2 | 7.4 | -0.5 | x | x
O=C(NCc1ccccc1)C(c1ccc(-c2ccccc2)cc1)N1CCN(c2ccccc2F)CC1 (centres undefined) | -5.6 | -6.3 | x | x | x | -3.3 | x | x
CCc1sc(NC(=O)CN2CCOCC2)nc1-c1ccccc1 | 12.9 | 0.5 | 0.1 | -0.2 | -2.9 | 8.7* | -2.7 | -1.9
O=c1ccc2ccc(O[C@@H]3O[C@H](CO)[C@@H](O)[C@H](O)[C@H]3O)c(O)c2o1 | 13.4 | -7.0 | -1.6 | -0.1 | -1.6 | 0.5 | x | x
CCCCC(=O)Nc1ccc2c(c1)nc1n2CCSC1 | -39.8 | -3.5 | -50.4 | 6.7 | 0.2 | 8.1* | 8.0* | 5.8*
COC(=O)N/N=C(\C)c1cccs1 | -10.1 | 4.1 | -17.7 | -1.1 | 4.2 | -1.0 | x | x
COc1ccc(N2CCN(C(=O)CN(C)S(=O)(=O)c3cnc[nH]3)CC2)cc1 | 7.3 | 0.7 | 4.7 | -0.5 | 7.4 | 10.1* | -3.5 | 0.0
COC(=O)C(C)(C)c1cccnc1C#N | -10.5 | -5.6 | -1.0 | 0.4 | 37.2 | -2.7 | x | x
CC(C)Oc1ccc(CNC(=S)N/N=C/c2ccc([N+](=O)[O-])cc2)cc1 | -0.5 | -10.0 | -20.9 | 0.2 | -9.0 | 10.2* | -0.7 | 4.1
O=c1[nH]c2ccccc2nc1-c1ccccc1 | -15.9 | -4.7 | -32.2 | 5.0 | -2.5 | -1.0 | x | x
C=CCN1C(=O)[C@@H](CC(=O)N2CCCCC2)[C@]2(C(=O)OC)CCCCC=C12 | 23.7 | x | x | x | x | -2.4 | x | x
Cc1cc(Cl)ccc1OC(C)C(=O)OCC(=O)Nc1ccc2[nH]c(=O)[nH]c2c1 (centres undefined) | -11.3 | -4.1 | 4.8 | 1.8 | 1.1 | -1.1 | x | x
CC(=O)n1cc(/C=N/NC(=O)c2ccc([N+](=O)[O-])cc2)c2ccccc21 | -15.0 | -13.7 | -7.4 | 2.5 | 10.6 | -2.6 | x | x
Cc1ccccc1NC(=O)c1cccc(C(F)(F)F)c1 | -3.9 | -2.6 | 0.2 | 2.3 | -1.7 | 8.2* | 4.9 | 1.5
